The results in this text go back to the supplement of paper PMC7057948, “A genome-wide approach for identification and characterisation of metabolite-inducible systems” (Nature Communications, 2020).

Common to all, as to details: inducer concentration 5 mM; 6 h; Cupriavidus necator H16; minimal medium + 0.4% gluconate
Assay [1] relates to HpdR/P_H16_RS18295 3-hydroxypropanoate biosensor (pEH010). The assay is described as follows: relative induction of RFP reporter vs primary effector (background-corrected); higher = stronger activation of the biosensor. The procedure: (§1)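 C. necator H16 strains, each carrying one of 21 transcription factor/inducible promoter–mRFP biosensor plasmids, were grown in minimal medium in 96-well plates (robotic platform). Each was exposed to 46 structurally or metabolically related compounds at 5 mM at 30 °C. OD-normalised RFP fluorescence was read 6 h later and expressed as relative induction (%) = 100 × (FL compound − FL uninduced)/(FL primary inducer − FL uninduced); mean of n=4.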

Assay [2] deals with AcoR/P_H16_RS19445 acetoin biosensor (pEH052). The assay is described as follows: relative induction of RFP reporter vs primary effector; higher = stronger activation. The procedure: (§2)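 Orthogonality screen of 21 primary inducers against 21 transcription factor/inducible promoter–mRFP biosensors in C. necator H16 in minimal medium, robotic 96-well format, 5 mM inducer, 30 °C. OD-normalised RFP fluorescence was read 6 h later and expressed as relative induction (%) = 100 × (FL compound − FL uninduced)/(FL primary inducer − FL uninduced); mean of n=4. Cognate pairs (100% by definition) omitted.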

The subject of assay [3] is AraC/P_araBAD L-arabinose biosensor (pEH176). The assay is described as above. The procedure:
as §2

Assay [4] deals with BadR/P_H16_RS27200 cyclohexanecarboxylate biosensor (pEH159). The assay is described as above. The procedure: as §2
Assay [5] concerns BenM/P_H16_RS09790 benzoate biosensor (pEH148). The description is as above. The procedure:
as §2

Assay [6] has as its system FdsR/P_H16_RS03165 formate biosensor (pEH134). The description is as above. The procedure:
as §2

The subject of assay [7] is GabR/P_H16_RS23655 GABA biosensor (pEH256). Described as above. The procedure: as §2
Assay [8] relates to HpdA/P_H16_RS24175 L-tyrosine biosensor (pEH158). The assay is described as above. The procedure: as §2
Assay [9] concerns NahR/P_H16_RS08125 salicylate biosensor (pEH042). The assay is described as above. The procedure: as §2
The test system of assay [10] is OapR/P_H16_RS01330 beta-alanine biosensor (pEH147). The description is as above. The procedure:
as §2

The subject of assay [11] is PcaQ/P_H16_RS30145 3,4-dihydroxybenzoate biosensor (pEH161). Described as above. The procedure: as §2
The subject of assay [12] is PhgR/P_H16_RS05530 phenylglyoxylate biosensor (pEH155). The assay is described as above. The procedure: as §2
Assay [13] concerns SauR/P_H16_RS13695 sulfonatoacetate biosensor (pEH157). The assay is described as above. The procedure: as §2
For assay [14], the system named is XdhR/P_H16_RS05055 xanthine biosensor (pEH154). Described as above. The procedure: as §2
Assay [15] concerns heterologous L-rhamnose-inducible system. The description is as above. The procedure: as §2
Assay [16] concerns heterologous acrylate-inducible system. Described as above. The procedure:
as §2

For assay [17], the system named is heterologous cumate-inducible system. The assay is described as above. The procedure:
as §2

Assay [18] deals with heterologous itaconate-inducible system. The description is as above. The procedure: as §2
Assay [19] deals with PhgR/P_H16_RS05530 phenylglyoxylate biosensor (pEH155). The assay is described as follows: relative induction of RFP reporter vs primary effector (background-corrected); higher = stronger activation of the biosensor. The procedure: as §1
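For relative induction of RFP reporter vs primary effector (background-corrected) in this document: RFP excited at 585 nm with emission read at 620 nm, culture medium blanks subtracted from fluorescence and absorbance prior to normalisation.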

With `CCC(=O)O`, in assay [1], the “relative induction of RFP reporter” value was 0.144%.

For the molecule `O=C(O)C(O)C(O)C(=O)O` (centres undefined) [tartrate], the “relative induction of RFP reporter” value is 0.491% in assay [2]; -0.00769% in assay [3]; -0.687% in [4]; 0.00705% in assay [5]; -1.89% in assay [6]; 0.312% in assay [7]. In addition, the “relative induction of RFP reporter” value in assay [8] was -0.0207%; in assay [9], 0.0221%; in assay [10], -0.132%; in assay [11], 0.0285%; in [12], -0.242%; in assay [13], 0.033%. The “relative induction of RFP reporter” value is -0.458% in assay [14]; 0.0177% in [15]; -0.36% in assay [16]; -0.8% in assay [17]; 0.359% in assay [18].

In the case of `O=CC(=O)O`, the “relative induction of RFP reporter” value in assay [19] was -0.587%.
